Test results: PubChem BioAssay AID748 (Sanford-Burnham Center for Chemical Genomics, 2007)
Out of some 96,000 compounds screened, about 100 (0.1%) were called active.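 How the source made its calls: active means displacement above 50% at 20 µM plus a fluorescence interference ratio under 1.5; inactive means the rest.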 Many of the other results were omitted from the sample, so actives are more common in it than they were. Measured potencies and affinities stand elsewhere.

These compounds were tested against Bcl-2-like protein 10 (Homo sapiens) (UniProt Q9HD36) (assay: Bcl-B/TR3 peptide binding disruption – biochemical, fluorescence polarization, FITC-TR3 peptide, selectivity assay for Bfl-1 inhibitor project, primary screen (AID 748;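 further: plate controls were wells without compound for no effect and wells lacking Bcl-B protein for full effect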)). Conditions: FP displacement of FITC-TR3 peptide from Bcl-B; at 20 µM; active compounds read high.

displacement, inactive:
Cc1ccc(C(=O)NC2CCCc3ccccc32)o1 (centres undefined) 1.5%, Cc1ccc(S(=O)(=O)Cc2ccc(C(=O)N3CCN(Cc4ccccc4)CC3)o2)cc1 16.9%, O=C(Nc1ccccc1C(=O)N1CCOCC1)c1noc2c1CCCC2 -1.4%, O/N=C/c1cccn1-c1ccc(O)cc1 0.9%, Cc1nnc(SCCn2c(N3CCC(C)CC3)nc3c2c(=O)[nH]c(=O)n3C)s1 -6.3%, O=C1CC(Cc2ccccc2)C(=O)N1Cc1ccco1 (centres undefined) 0%, Cn1c(N2CCN(C(=O)NCc3ccccc3)CC2)nc2ccccc21 6.9%, CCSc1nc(O)c(Cc2ccccc2)c(=O)[nH]1 10.2%, O=C(CC1C(=O)OCN1C(=O)OCc1ccccc1)OCC(=O)c1ccccc1 (centres undefined) -0.3%, CCOc1cc(C(=O)Nc2ccon2)cc(OCC)c1OCC -15.8%, CC(C)Cn1c(N2CCN(C(=O)c3cccs3)CC2)nc2ccccc21 -1.5%, O=c1[nH]c(=O)n(C2CCCO2)cc1Br (centres undefined) -6.3%, COc1ccc(CCNC(=O)c2c(-c3ccccc3)noc2C)cc1OC -0.3%, c1coc(CNc2c3c(nc4ccccc24)CCC3)c1 26.6%, O=C1C(C2=NC(C(=O)O)C3C(=O)N(c4ccccc4)C(=O)C23)=C(O)c2ccccc21 (centres undefined) -7%, O=[N+]([O-])c1ccc(-c2ccc(/C=N/c3c(-c4ccco4)nc4ccccn34)o2)cc1 7.3%, CC1(C)Cc2nc3nc(SCC(=O)NCc4ccccc4)n(-c4ccccc4)c(=O)c3cc2CO1 -3.5%, Cc1ccc(S(=O)(=O)N2CCCCC2)cc1C(=O)Nc1ccc2cn[nH]c2c1 5.9%, Clc1ccc(CN2CCCCCCC2)cc1Cl -0.5%, CCOC(=O)c1cnc2cc3c(cn2c1=O)CCCC3 0%, O=C(C[n+]1ccc(C(=O)N/N=C/c2ccc(Br)cc2)cc1)c1ccccc1 43.2%, NC(=O)c1cc(N)ccc1N1CCCC1 7.2%, O=c1[nH][nH]c2nc(C(F)(F)F)cc(C(F)(F)F)c12 -9.8%, Cc1ccc(CC(=O)NC(C)CCc2ccccc2)cc1 (centres undefined) 1%, O=C1NCCCc2nc(Oc3ccccc3)sc21 1.4%, CC(/C=C/c1ccco1)=N/NC(=O)Cc1cccs1 -47.4%, CCc1cc(C(=O)Cc2cnn(-c3ccccc3)c2)c(O)cc1O -5.9%, CC(C)(C)n1ncc2c(=O)n(CC(=O)NC3CCCCC3)cnc21 -2.2%, Cc1oc2cc3c(C(=O)N4CCCCC4)c(C)oc3cc2c1C(=O)N1CCCCC1 6.1%, O=C(Nc1cccc(C(F)(F)F)c1)c1ccc2nc(-c3ccco3)c(-c3ccco3)nc2c1 19.6%, Cc1ccc(-c2nc3s/c(=C\c4ccco4)c(=O)n3n2)cc1 -14.4%, Cc1nnc(NC(=O)NC(C)N2C(=O)C3C4C=CC(C4)C3C2=O)s1 (centres undefined) -30.5%, CCOC(=O)c1[nH]c2cc3c(cc2c1NC(=O)CN1CCCCC1C)OCO3 (centres undefined) 9.5%, CS(=O)(=O)Nc1ccccc1C(=O)Nc1ccc2c(c1)OCCO2 -6.4%, CC1CC(C)CN(C(=O)c2cc3c(s2)CCC3)C1 (centres undefined) 0.4%, COc1cccc(NC(=O)c2cnsn2)c1 6.3%, COc1cccc2c1C(=O)CC2NC(=O)C(F)(F)F (centres undefined) -17.1%, COc1ccc(OCC(=O)Nc2cccc3cccnc23)cc1 -0.2%, O=C(CSCc1ccc(Cl)cc1)c1ccco1 16.6%, CCOC(=O)C1C(C#N)=C(N)OC(C)=C1c1ccncc1 (centres undefined) 11.4%, C/C(N)=C(/C#N)C(=O)CSc1nc2ccc(C)cc2[nH]1 8.9%, O=S(=O)(c1ccccc1)N1CCSC1c1ccco1 (centres undefined) -4.6%, Cc1ccc(SC(CC(=O)c2ccc(C)cc2)C(=O)O)cc1 (centres undefined) -5%, C=CCn1c(C)cc(C(=O)CSc2nnc(NC(C)C)s2)c1C -5.7%, C=CCn1c(=O)c2ccccc2n2c(SCc3cc(=O)n4ccsc4n3)nnc12 6.2%, Cc1ccc(NC(=O)c2noc3c2CCCCC3)cc1 -10.5%, Cc1ccc(CSCCNC(=O)c2ccc(N(C)S(=O)(=O)c3ccccc3)cc2)cc1 0%, O=C(CNC(=O)c1ccco1)NCC(=O)OCc1ccccc1Br -3.7%, O=C(C[n+]1ccc(C(=O)N/N=C/c2ccc(OCc3ccccc3)cc2)cc1)c1ccccc1 46.7%, C=CCn1c(SCC(=O)NC2CCCC2)nc2scc(-c3ccco3)c2c1=O 29.6%, Cc1c(C(=O)Nc2cccc3cccnc23)oc2ccccc12 10.7%, Cc1cc(C)n(Cc2ccc(C(=O)O)cc2)n1 -12.7%, O=C1CCSc2cccc3cccc(c23)N1 -2.2%, O=C1c2ccccc2C(=O)C12Cc1ccccc1N1CCN(c3ccccc3)CC12 (centres undefined) -0.1%, COc1ccc(N=C2SC(CC(=O)Nc3ccccc3)C(=O)N2CC2CCCO2)cc1 (centres undefined) -7.7%, CCCCC(=O)NC1=NC(=O)C(C)(C)S1 -8%, COc1ccc(CNCC(O)(c2ccccc2)c2ccc(Cl)cc2)cc1 (centres undefined) -0.9%, O=C(CN1C(=O)C2CC=CCC2C1=O)Nc1nc2ccccc2[nH]1 (centres undefined) 7.6%, CC(=O)c1ccc(N2CCN(c3ncc(C(F)(F)F)cc3Cl)CC2)cc1 -8.1%, CCCOP(=O)(OCCC)C(Nc1ccc(C(C)C)cc1)c1ccc([N+](=O)[O-])cc1 (centres undefined) 13.7%, O=c1c2cc(N3CCOCC3)ccc2[nH]c(=S)n1CCCN1CCCC1 13.1%, COc1ccc(C(=O)OCC(=O)c2ccc(C3CCCCC3)cc2)cc1 0.1%, Cc1ccc(C(=O)CSc2cc(C)nc(SCC(=O)c3ccccc3)n2)cc1 -6.6%, CS(=O)(=O)N(Cc1ccc(C(=O)Nc2ccccc2Sc2ccccc2)cc1)c1ccccc1 -11.2%, CN=CC1=C(O)c2ccccc2C1=O -13.3%, Cc1ccc(S(=O)(=O)N2CCCN(S(=O)(=O)c3ccc(C)c(C)c3)CC2)cc1C -11.3%, Clc1cccc(/C=N\Nc2nccs2)c1 -14.4%, CCCNC(=O)c1c(N)n(-c2ccc3c(c2)OCO3)c2nc3ccccc3nc12 8.6%, CCOC(=O)c1ccc(NC(=O)C(C)N2C(=O)c3ccccc3C2=O)cc1 (centres undefined) 14.6%, COc1ccc(-c2cc(C(F)(F)F)nc(SCC(=O)N3CCOCC3)n2)cc1OC -2.2%, COc1ccccc1OCC(=O)NCc1ccco1 2.1%, O=C(NCCN1CCCCCC1)c1ccc(CS(=O)(=O)c2ccc(Br)cc2)o1 4.3%, O=C(Nc1ccc(N2CCCC2)cc1)C(Cl)c1ccccc1 (centres undefined) -13.8%, Cc1ccccc1C(=O)/C=C1/c2ccccc2CC(C)(C)N1C 4.3%, CCCN(CCC)C(=O)Cn1c(=O)n(CCC(=O)NCCc2ccccc2)c(=O)c2ccccc21 1.2%, COc1ccc(S(=O)(=O)N2CCCC2C(=O)Nc2ccc(C)cc2)cc1 (centres undefined) -2%, Cc1cc(NC(=O)CN2CCN(S(=O)(=O)c3ccc4ccccc4c3)CC2)no1 -1%, c1csc(Cn2c(-c3cccs3)nc3ccccc32)c1 -27.7%, Cc1cc(-c2nnc(-c3cc4ccccc4oc3=O)o2)c(C)n1-c1ccccc1 2.6%, O=C(NCN1CCN(c2ccccc2F)CC1)c1cccnc1 -3.4%, Cc1nnc(-c2cccc(Br)c2)c2cn(-c3ccccc3Cl)nc12 7.2%, CCN1CCc2c(sc3c2c(NCc2ccco2)nc2nnnn23)C1 114%, NC(=O)NC(CC(=O)OCC(=O)NC(=O)NCc1ccco1)c1ccc(Cl)cc1 (centres undefined) 0.6%, Cc1ccc2c(Cl)cc(Cl)c(OCC(=O)NC(=O)NCc3ccco3)c2n1 -8%, CC(C)(C)C1CCC2(CC1)Nc1cccc3cccc(c13)N2 -38%, CCOC(=O)C(Cc1ccccc1)NC(=O)Cn1nnc(-c2ccc(SC)cc2)n1 (centres undefined) -16.2%, N/C(COc1ccc(F)cc1)=N\NC(=O)c1cccnc1Oc1ccccc1 12.1%, CCCn1c(=O)c2ccccc2n2c(SCC(=O)c3ccc(F)cc3)nnc12 -0.8%, CCOC(=O)CC(N)c1ccc(OC)cc1 (centres undefined) 14.7%, Cc1cc(NC(=O)COC(=O)[C@H](C)NC(=O)c2ccccc2)no1 11.4%, CCCCCCNc1nc(NCc2ccco2)nc(OCC)n1 -31.5%, O=C(COC(=O)c1ccccc1)NCc1ccco1 40.9%, COc1cc(CCC(=O)OCC(=O)Nc2ncc(Cl)cc2Cl)cc(OC)c1OC 32.6%, COC(=O)c1cc(C(=O)OC)n(Cc2ccc(F)cc2)n1 -10.3%, O=C(Nc1ccc2nsnc2c1)N1CCCCCC1 1.1%, Cc1ccccc1Oc1ccc(S(=O)(=O)NCCC(=O)O)cc1 0.5%, CSc1nc(NCc2ccco2)c2c3c(sc2n1)CN(C)CC3 0.3%, Cn1c2ccccc2c2c(C(=O)NCc3ccco3)cn(C3CCCCC3)c(=O)c21 11.7%, COc1ccc2c(c1)c(=O)oc1c(C)c(OCC(=O)N3CCc4ccccc4C3)ccc12 17.9%
